# Data published in PubChem BioAssay (NCI).
# This is part of a sample that, as a whole, favours compounds with a hit. Of some 83,000 tested, about 20% had one in any assay.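 Growth was measured after 48 h exposure to one concentration of compound in 96-well plates. Values under 10 count as active.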 Values without a mark were called inactive. Activity calls are given as the source filed them.
# Test system: MDA-MB-468 breast
# Test: NCI-60 one-dose screen, 48 h (100 = growth as untreated, 0 = no growth, -100 = all killed)
# Conditions: 10 µM unless noted
row,SMILES,growth
1,C=C1C(=O)O[C@H]2[C@H]1CC/C(COC(=O)/C=C/c1cccnc1)=C\CC[C@@]1(C)O[C@@H]21,10.9%
2,COC(=O)c1ccc2c(c1)nc(-c1ccc(O)c(OC)c1)n2-c1cc(C(C)(C)C)[nH]n1,104%
3,COC(=O)[C@]12CC[C@@H](C)[C@H](C)[C@@H]1C1=CC[C@@H]3[C@@]4(C)C[C@@H](O)[C@H](O)[C@@](C)(CO)[C@@H]4[C@H](O)C[C@@]3(C)[C@]1(C)CC2,-53% (active)
4,CN1CCN(c2ccc3nc(-c4[nH]ncc4Nc4ncnc5[nH]ccc45)[nH]c3c2)CC1,-55.6% (active)
5,N#CCNC(=O)c1ccc(-c2ccnc(Nc3ccc(N4CCOCC4)cc3)n2)cc1,9.99% (active)
6,C[C@@H](N)c1ccc(C(=O)Nc2ccnc3[nH]ccc23)cc1,49.2%
7,NC[C@@](O)(c1ccc(Cl)cc1)c1ccc(-c2cn[nH]c2)cc1,-40.9% (active)
8,COc1cc(-c2ccc(NC(=O)NC3CC3)c(OC)c2)ccc1NC(=O)NC1CC1,88.8%
9,COc1cc2c3c(n(CCCNC4CCC4)c(=O)c2cc1OC)-c1cc2c(cc1C3=O)OCO2,30.6%
10,Oc1ccccc1-c1nnc(COc2ccc(Cl)cc2Cl)o1,58.7%
11,CN(C)c1ccc(/C=N/N=C(\C#N)[S][Sn]([Cl])([c]2ccccc2)[c]2ccccc2)cc1,-76.8% (active)
12,CCOC(=O)c1c(C)c2c(n1Cc1ccccc1)CSc1cc(C#N)c(=O)[nH]c1-2,80.3% [100 µM]
